# Screening data as filed in PubChem BioAssay.
# PNC inhibitor = perinucleolar compartment assembly inhibition; PC3M PTB-GFP, PNC prevalence imaging, 16 h; hits give low values; activity change (PNC), negative = inhibition, % at 10 µM; 140,000 compounds, 3.1% hits; AID 2417;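 active means readout at or below -70, meaning at least 70% loss of cells showing the perinucleolar compartment, a nuclear body marking cancer cells; inconclusive means readout between -30 and a set limit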;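 further: plate controls were DMSO wells for no effect and camptothecin positive control wells for full effect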
#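 Compounds are pinned in duplicate onto adhered PC3M cells stably expressing GFP-tagged PTB and incubated 16 h at 37 C. Cells are then fixed, nuclei stained with Hoechst, and PNC-positive cells counted.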
# NPSR antagonist = blocks cAMP signaling of the human neuropeptide S receptor. Q6W5P4. CHO-NPSR cells, cAMP TR-FRET, antagonist mode. Potency, µM (titrated, usually from 38.3 µM), for the others: at the highest dose activity change, negative = inhibition, most hits filed as inhibitors. 220,000 compounds, 1% hits. AID 1461; further: potency means the concentration at half of the fitted maximal effect; nearly all actives have a fitted effect of over 50% in size
# Target sequence (Q6W5P4 whole entry, looked up): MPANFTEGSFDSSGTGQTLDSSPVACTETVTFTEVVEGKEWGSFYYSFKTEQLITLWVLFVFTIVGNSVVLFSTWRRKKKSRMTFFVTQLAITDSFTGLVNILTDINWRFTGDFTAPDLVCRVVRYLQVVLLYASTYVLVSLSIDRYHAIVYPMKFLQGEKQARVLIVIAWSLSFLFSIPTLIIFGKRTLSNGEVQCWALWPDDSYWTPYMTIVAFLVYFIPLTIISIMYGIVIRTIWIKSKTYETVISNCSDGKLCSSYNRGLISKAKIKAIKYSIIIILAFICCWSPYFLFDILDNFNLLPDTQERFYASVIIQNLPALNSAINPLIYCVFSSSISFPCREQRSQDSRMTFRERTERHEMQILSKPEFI
# Tau ThT inhib = inhibitors of human tau fibril formation, thioflavin T binding; recombinant tau K18 P301L, heparin-induced fibrillization, ThT fluorescence; 270,000 compounds, 2.1% hits; Potency, µM (top dose mostly 57.4 µM), without a hit: at the highest dose activity, negative = inhibition, actives largely listed as inhibitors; further: potency means the concentration at half of the fitted maximal effect; nearly all actives have a fitted effect of over 55% in size
# Target sequence (P10636 561-689 P618L limits assumed): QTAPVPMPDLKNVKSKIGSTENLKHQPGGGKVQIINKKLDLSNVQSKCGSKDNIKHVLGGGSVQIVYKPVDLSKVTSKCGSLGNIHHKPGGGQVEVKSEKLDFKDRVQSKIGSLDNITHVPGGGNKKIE
#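 Heparin-induced fibrillization of the P301L-mutant K18 repeat-domain fragment of human tau was followed by ThT binding in quantitative high-throughput format.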
# Tau fluor counter = counter-screen for tau fibril formation inhibitors; tau K18 P301L Alexa594 fluorescence, heparin fibrillization; 280,000 compounds, 0.93% hits; Potency, µM (series often up to 57.7 µM), for the others: top-dose activity change, negative = decrease; further: potency means the concentration at half of the fitted maximal effect; nearly all actives have a fitted effect of over 55% in size
#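 Human tau K18 P301L (15 uM unlabeled, 0.24 uM Alexa 594-labeled) in 100 mM sodium acetate pH 7 with 20 uM heparin, 6 hr at 37 C. ThT 30 uM added, 1 hr ambient; Alexa 594 FP and total fluorescence read at 555/632 nm.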
# Tau FP inhib = blocks human tau fibril formation measured by polarization. P10636. K18 P301L tau heparin fibrillization, Alexa594 FP, 6 h. Potency, µM (titrated, usually from 57.7 µM), for the others: at the highest dose activity, negative = inhibition, most hits filed as inhibitors. 280,000 compounds, 0.39% hits; further: potency means the concentration at half of the fitted maximal effect; nearly all actives have a fitted effect of over 55% in size
#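 Compound effects on tau fibrillization are measured by Alexa 594 fluorescence polarization (ex 555, em 632 nm). K18 P301L tau is used at 15 uM with 0.24 uM labeled tracer, and 20 uM heparin induces aggregation over 6 hr at 37 C.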
# JMJD2E inh = blocks human JMJD2E demethylase activity; JMJD2E catalytic domain, FDH-coupled NADH fluorescence (FDH is formaldehyde dehydrogenase); Potency, µM (highest dose often 57.1 µM), without a hit: at the top dose activity change, negative = inhibition, usual class: inhibitors; 230,000 compounds, 1.6% hits; AID 2147; active means well fitted inhibition curve with a large enough effect, not every such curve was filed as active; inconclusive means small, poorly fitted or top-dose-only effect, or another doubt; inactive means no such curve, though single readings can be large or run the other way;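 further: potency means the concentration at half of the fitted maximal effect; 0% = wells with enzyme and -100% = buffer wells without enzyme; nearly all actives have a fitted effect of over 50% in size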
# * hit, by the source's call; u = inconclusive; x = not tested or not shown; ! = a repeat was not active; [ ] = another dose, or the depositor's remark. Hits are enriched below; roughly 5.1% of the tested compounds scored in any of these assays. Unless noted, the call rests on the fitted dose curve; in most records, active means well fitted curve in the direction sought with a large enough effect; inconclusive means small, poorly fitted or top-dose-only effect, or another doubt; inactive means no such curve, though single readings can be large; an effect the other way counts as inactive or inconclusive. Unless noted, on the % scale 0 is the no-effect control and ±100 the full control effect.
SMILES,PNC inhibitor,NPSR antagonist,Tau ThT inhib,Tau fluor counter,Tau FP inhib,JMJD2E inh
Cc1c(C(=O)N2CCCCCC2)c(S(=O)(=O)Nc2cccc(C#N)c2)c(C)n1C,x,x,-8%,-1%,-1%,x
CCc1ccccc1Nc1nc2ccccc2c2nncn12,x,x,-14%,-29%,-4%,x
NCCOB(c1ccccc1)c1ccccc1,x,x,-4%,-6%,5%,-10%
Cc1cc(C)cc(Nc2ncnc3c2nc2n3CCCC2)c1,x,x,-11%,0%,5%,x
O=C(CCl)Nc1ccc(-c2ccccc2)cc1,x,-19%,-7%,3%,8%,-5%
COc1ccc(CN(C(=O)c2snc(C(N)=O)c2N)C(C(=O)NC(C)(C)C)c2ccco2)cc1 (stereo unspecified),-101*,-32%[46.1 µM],-2%,-8%,-6%,u
CCOC(=O)c1c(NC(=O)c2cccs2)sc(C)c1CC,11,u,u,-21%,u,u
CCCCn1c(/C=C/c2ccco2)nc2ccccc21,-24,-23%[46.1 µM],u,-12%,-3%,-15%
O=C(Nc1cc(Sc2nc3ccccc3s2)cc([N+](=O)[O-])c1)c1ccccc1F,17,-23%[46.1 µM],-15%,13µM*[quencher],u,-2%
N[C@@H](Cc1ccc(O)cc1)C(=O)O,x,x,-5%,-3%,-4%,x
CCOC(=O)c1sc(NC(=O)c2ccc(C)s2)cc1C,-5,-22%[46.1 µM],-7%,u,-7%,u
CN1/C(=C\C=C(/C#N)C(=O)Nc2ccc(Cl)cc2)C(C)(C)c2ccccc21,4,13%,u,-6%,-2%,-1%
CCOc1ccccc1/C=N/NC(=O)CSc1n[nH]c(=O)[nH]c1=O,x,10%,3%,5%,7%,-9%
Cc1ccc(C(C)C)c(OCCCn2c(=O)oc3ccc(C)cc32)c1,x,x,-13%,-11%,2%,x
O=C(Cc1ccccc1)NC1CC(=O)N(c2ccccc2)C1 (stereo unspecified),x,x,-5%,0%,-6%,x
CC(=O)Nc1ccc2nc(C)n(Cc3ccc(Cl)cc3)c(=O)c2c1,-90*,-15%[46.1 µM],-8%,-16%,5%,-2%
O=[N+]([O-])c1ccc(NC(=S)NCCc2ccc(Cl)cc2)cc1,9,u,u,7.9µM*[quencher],13µM*,-4%
C[C@](N)(Cc1ccc(O)c(O)c1)C(=O)O,20,-31%,u,u,u,16µM*!
CCOC(=O)c1c(NC(=O)c2cc(=O)c3cc(C)cc(C)c3o2)sc(C)c1C,x,x,-14%,-21%,-6%,x
Cc1ccc(NC(=O)NCC2CCN(Cc3cccc(Cl)c3)CC2)cc1Cl,x,-24%,-7%,u,28µM*,17%
COc1ccc(-c2noc(CNC(=O)c3ccccc3Br)n2)cc1,x,x,u,4%,-5%,x
COc1cccc(Nc2ccc3cc(S(=O)(=O)N4CCC(C)CC4)ccc3n2)c1,x,x,10%,5µM*[quencher],u,x
CC(C)CCNC(=O)c1ccc(NC(=O)N2CCCCc3ccccc32)cc1,x,x,5%,-9%,-1%,x
Cc1cc(OC(C)C(=O)Nc2cccc(-c3nc4ccccc4o3)c2)cc(C)c1Cl (stereo unspecified),x,x,-7%,-25%,-5%,x
Nc1ccc(-c2nc3c(Cl)cc(N)cc3[nH]2)cc1,1,u,20µM*,u,u,u
SMILES,PNC inhibitor,NPSR antagonist,Tau ThT inhib,Tau fluor counter,Tau FP inhib,JMJD2E inh
Cc1ccc(Nc2c(-c3ccc(N4CCOCC4)cc3)nc3ncccn23)cc1C,-102*,-14%,u,u,u,0%
Cc1ccc(NC(=O)CN2C(=O)C(c3ccccc3)=NC23CCCCC3)cc1C,x,x,2%,-18%,-12%,x
Cn1c(=O)c2c(nc(NN=C3CCCC3)n2C)n(C)c1=O,x,-3%,22µM*,22µM*[quencher],u,u
CCOC(=O)c1c(NC(=O)C2CC2)sc(C)c1CC,-24,-15%,28µM*,-22%,u,0%
BrC(=C\c1ccccc1)/C=N/N1CCN(c2ccccc2)CC1,x,-37%,20µM*,u,u,-4%
O=C(N/N=C/c1ccncc1)C1CC1(c1ccccc1)c1ccccc1 (stereo unspecified),x,-39%,u,u,-7%,-13%
Cc1cc2c3c(c1)C(C)(c1ccccc1)CC(C)(C)N3C(=O)C21C(C#N)=C(N)OC2=C1C(=O)CC(C)(C)C2 (stereo unspecified),13,10µM*,-19%,-12%,13%,-9%
COc1ccccc1N1CCN(c2ncnc3onc(C)c23)CC1,x,x,-6%,0%,-1%,x
CN1CC2([N+](=O)[O-])CC=C(OCCO)C([N+](=O)[O-])(C1)C2 (stereo unspecified),-115*,9%,1%,3%,1%,6%
N#Cc1c(N)nc(SCC(=O)C23CC4CC(CC(C4)C2)C3)c(C#N)c1-c1ccc(Cl)cc1,27,3.2µM*,-8%,-12%,-7%,3.5µM*
Cn1nc(-c2ccccc2F)c2cc(C(=O)NCc3cccc(Cl)c3)sc21,x,x,-2%,u,u,x
NC(=S)N/N=C/c1cccc(O)c1O,x,-4%,u,-8%,-1%,35µM*
N#Cc1c(N2CCCCC2)nc(N)c2c(N)nc3c(c12)CC(c1ccccc1)O3 (stereo unspecified),12,u,u,11µM*[quencher],15%,u
C/C(CC1CC(COCC(C)C)OC1=O)=N\Nc1nc(-c2ccccc2)cs1 (stereo unspecified),u,-18%[46.1 µM],18µM*,u,-8%,4%
Cc1ccccc1NS(=O)(=O)c1ccc2[nH]cc(C(=O)NC(C)c3ccccc3)c(=O)c2c1 (stereo unspecified),x,x,12%,u,25µM*,x
Fc1ccc(Nc2nc3ccccc3c3nncn23)c(Cl)c1,x,x,-15%,-14%,-14%,x
C/C(=N/N=C/c1ccc(N(C)C)cc1)c1ccccc1,24,0%,8.9µM*,u,2%,-13%
C=C(C)C(=O)OC1(C(F)(F)F)Oc2cc(C)ccc2NC1=O (stereo unspecified),-10,10µM*,16µM*,-21%,u,-1%
O=C1NN(c2ccccc2)C(=O)/C1=C\c1ccc(-c2cc([N+](=O)[O-])ccc2O)o1,x,18%,3.5µM*,7.9µM*[quencher],u,u
NC(C(=O)NC1C(=O)N2C(C(=O)O)=C(Cl)CSC12)c1ccccc1 (stereo unspecified),x,x,14µM*,-20%,u,u
CCOC(=O)N1CCN(c2cc(N)c([N+](=O)[O-])cc2F)CC1,-22,-13%[46.1 µM],4.5µM*,-16%,-4%,-6%
Cn1nnnc1SCC(=O)Nc1ccccc1Cl,34,9%[46.1 µM],1%,6%,5%,-2%
Cc1cc(SCC(=O)N/N=C/c2ccc(O)c(O)c2O)c(C)cc1Br,35,-3%[46.1 µM],7.9µM*,14µM*[quencher],13µM*,10µM*
